# Only some compounds are listed: those with a hit (about 1.2% of all), similar ones and a draw of the others.
# RGS16-Gao HTS: regulators of human RGS16-Galphao interaction; binding response (% of control), % at 10 µM; 0.38% of 220,000 active; O15492+P09471; bead-based flow cytometry RGS16-Galphao binding, fluorescence; actives lie on both sides;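 also: Galphao activated by GDP with aluminum fluoride before binding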
# Avidin fluor: avidin bead compound fluorescence profile | Avidin beads, compound fluorescence 488/530 nm, flow cytometry; active compounds read high | fluorescence (KMESF) at 10 µM | 0.38% of 220,000 active; in the data active = fluorescence above about 47
# RGS7-Gao: modulates binding of RGS7 to human Galphao. P09471. AID 1439. binding response (% of control), % at 10 µM. Multiplexed bead flow cytometry; actives lie on both sides. 0.35% of 220,000 active; in the data active = binding response below about 49% or above about 150%; inconclusive = no clear call, values can overlap the other calls; inactive = in between;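 also: fluorescent Galphao held in activated GDP-AlF4 state binding bead-coupled RGS7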
# RGS8-Gao reg: regulators of human RGS8-Galphao interaction; response (percent of control binding), % at 10 µM; 0.34% of 220,000 active; P09471; multiplexed bead flow cytometry, RGS8-Galphao binding; actives lie on both sides; AID 1423; in the data active = response below about 60% or above about 140%; inactive = in between;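 also: Galphao activated as the GDP aluminium fluoride complex binding bead-coupled RGS8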
# GSH fluor: GSH bead compound fluorescence profile | fluorescence (KMESF) at 10 µM | 0.25% of 190,000 active | GSH beads flow cytometry, compound fluorescence 488/530 nm; active compounds read high; in the data active = fluorescence above about 89;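 also: glutathione beads carrying GST-tagged Bcl family fusion proteins plus one bare bead set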
# RGS4-Gao reg: modulates binding of RGS4 to human Galphao; P09471; Multiplexed bead flow cytometry; actives lie on both sides; binding response (% of control), % at 10 µM; 0.33% of 220,000 active; AID 1415; in the data active = binding response below about 49% or above about 150%; inactive = in between;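 also: fluorescent Galphao activated with aluminum fluoride binding bead-coupled RGS4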
# RGS-Gao: modulates binding between human RGS4 and Galphao | shares compounds with RGS16-Gao HTS | multiplexed bead flow cytometry, RGS–Galpha-o binding | RGS4–Galpha-o binding response, % at 10 µM | 99% of 1,600 active | AID 1504;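 also: fluorescently labeled Galpha-o bound to GDP with aluminium fluoride binding biotinylated RGS beads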
# Target sequence (P09471 whole entry, looked up): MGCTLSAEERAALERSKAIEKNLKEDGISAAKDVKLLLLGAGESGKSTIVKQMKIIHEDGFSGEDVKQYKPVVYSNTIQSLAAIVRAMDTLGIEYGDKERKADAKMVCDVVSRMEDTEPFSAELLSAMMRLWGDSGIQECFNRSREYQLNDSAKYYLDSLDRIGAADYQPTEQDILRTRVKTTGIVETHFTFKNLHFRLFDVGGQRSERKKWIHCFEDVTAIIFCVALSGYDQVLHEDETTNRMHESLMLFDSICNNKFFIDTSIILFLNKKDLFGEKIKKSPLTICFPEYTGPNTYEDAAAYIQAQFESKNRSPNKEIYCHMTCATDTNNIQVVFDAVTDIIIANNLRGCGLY
# Target sequence (P49798 whole entry, looked up): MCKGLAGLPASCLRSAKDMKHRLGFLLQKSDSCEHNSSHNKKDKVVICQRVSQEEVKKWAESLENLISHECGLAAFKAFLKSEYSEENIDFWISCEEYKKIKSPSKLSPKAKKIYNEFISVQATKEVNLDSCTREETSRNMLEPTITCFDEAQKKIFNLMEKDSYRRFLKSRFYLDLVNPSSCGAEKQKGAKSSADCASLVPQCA
# Avidin counter: biotin-avidin bead binding disruption counter-screen; AID 1783; inhibition, % at 10 µM; shares compounds with RGS16-Gao HTS; 1,700 tested, under 10 active; streptavidin beads, fluorescein-biotin binding, flow cytometry;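 active = inhibition above 50%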;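 also: median green fluorescence of gated singlet beads compared with DMSO control wells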
# RGS8-Gao single: confirmation of regulators of human RGS8-Galphao interaction; 3% of 1,700 active; bead-based flow cytometry RGS8-Galphao binding, fluorescence; actives lie on both sides; shares compounds with RGS16-Gao HTS; AID 1836; binding response (% of control), % at 10 µM; in the data active = binding response below about 72% or above about 130%; inactive = in between;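 also: Galphao activated as GDP AlF4 complex before binding bead RGS8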
# RGS7-Gao confirm: RGS7-Galphao interaction regulation, single point confirmation. response (percent of control binding), % at 10 µM. bead-based flow cytometry RGS7-Galphao binding; actives lie on both sides. shares compounds with RGS16-Gao HTS. 7.8% of 1,700 active; in the data active = response below about 75% or above about 130%; inactive = in between;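 also: fluorescent Galphao activated with GDP and aluminum fluoride binding bead-coupled RGS7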
# RGS16-Gao single: RGS16-Galphao interaction regulation, single point confirmation; shares compounds with RGS16-Gao HTS; 4% of 1,700 active; bead-based flow cytometry, RGS16-Galphao binding; actives lie on both sides; AID 1838; response (% of control binding), % at 10 µM; in the data active = response below about 74% or above about 130%; inactive = in between;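 also: Galphao activated as the GDP aluminium fluoride complex binding bead-coupled RGS16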
# RGS4-Gao single: RGS4-Galphao interaction regulation, single point confirmation; shares compounds with RGS16-Gao HTS; RGS4-Galphao binding, multiplexed bead flow cytometry; actives lie on both sides; binding response (% of control), % at 10 µM; 4% of 1,700 active; in the data active = binding response below about 74% or above about 130%; inactive = in between
# RGS19-Gao single: RGS19-Galphao interaction regulation, single point confirmation; shares compounds with RGS16-Gao HTS; bead-based flow cytometry RGS19-Galphao binding; actives lie on both sides; response (percent of control binding), % at 10 µM; 5% of 1,700 active; AID 1841; in the data active = response below about 50% or above about 160%; inactive = in between
# Hits are given with their value; 0 = inactive; ? = inconclusive; - = not tested or not shown; [ ] = remark or other dose. Unless noted, no rule for the calls is given here.
SMILES,RGS16-Gao HTS,Avidin fluor,RGS7-Gao,RGS8-Gao reg,GSH fluor,RGS4-Gao reg,RGS-Gao,Avidin counter,RGS8-Gao single,RGS7-Gao confirm,RGS16-Gao single,RGS4-Gao single,RGS19-Gao single
S=c1[nH]nc(COc2ccccc2)n1Cc1ccccc1,3.7,0,0,50,0,0,80,0,0,0,0,0,0
COc1ccccc1/C=c1\sc2nc(-c3ccco3)nn2c1=O,-,-,-,-,0,-,-,0,0,0,0,0,0
NS(=O)(=O)c1ccc(N/N=C/c2ccc(O)c(O)c2O)c([N+](=O)[O-])c1,20.3,0,?,39.2,-,0,69.1,0,42.9,35.1,41.7,70.8,-0.4
CCCn1c(SCC(=O)N2CCCC(C)C2)nnc1-c1cccnc1 (centres undefined),0,0,0,0,0,0,-,-,-,-,-,-,-
O=C(O)c1ccccc1-n1c2ccccc2c2ccccc21,0,0,?,0,-,0,-,-,-,-,-,-,-
C/C(=N/NC(=O)c1cc(O)c(O)c(O)c1)c1ccc([N+](=O)[O-])cc1,-2.4,0,6.2,8.8,0,21,-,0,0,0,0,0,0
CC(OC(=O)c1ccccc1NS(=O)(=O)c1cccc(N)c1)C(=O)N(C)Cc1ccccc1 (centres undefined),12,0,0,0,0,0,91,0,0,0,0,0,0
CSC(=S)N(C)C1CCS(=O)(=O)C1 (centres undefined),24.5,0,0,0,0,0,86.9,0,0,0,0,0,0
Cc1nc(CNC(=O)CC2C(=O)NCCN2Cc2ccoc2)nc2c1CCCC2 (centres undefined),0,0,?,0,-,0,-,-,-,-,-,-,-
CSC1=N/C(=C/c2cccnc2)C(=O)N1Cc1ccccc1,-5.1,0,?,12,-,-9.4,-,0,0,0,0,0,0
COc1ccccc1NC(=O)Cn1cnc2c(nnn2-c2ccc(C)cc2)c1=O,0,0,154[activator],0,0,0,104,0,0,0,0,0,0
CCN(C(=O)c1cc2cccc(OC)c2oc1=O)C1CCCCC1,223.2[activator],112,187.5[activator],0,0,186.6[activator],-,0,0,0,0,0,0
O=C(CCC(=O)Nc1ccc(Cl)cc1Cl)NNC(=O)Nc1ccccc1,0,0,?,0,0,0,-,-,-,-,-,-,-
COC(=O)Cc1cc(=O)oc2cc(O)ccc12,0,0,0,0,0,0,-,-,-,-,-,-,-
CCCC(=O)Nc1ccc2oc(=O)ccc2c1,0,0,0,0,0,0,-,-,-,-,-,-,-
Cc1cccc(-n2ccnc2CN2CCN(C(C)C)C(CCO)C2)c1 (centres undefined),0,0,?,0,-,0,-,-,-,-,-,-,-
O=C(O)c1ccccc1NC(=O)N1CCOCC1,0,0,0,0,0,0,-,-,-,-,-,-,-
Cc1nc2cc(NC(=O)c3ccc(N4C(=O)CCC4=O)cc3)ccc2s1,0,0,0,0,0,0,-,-,-,-,-,-,-
O=C(C(c1ccccc1)c1ccccc1)N1CCN(CCN2C(=O)c3cccc4cccc(c34)C2=O)CC1,0,0,-,0,0,0,-,0,0,0,0,0,0

# High-throughput results deposited in PubChem by NMMLSC.
